Laboratory results: ChEMBL document CHEMBL3988442, “University of Dundee, Small-Polar-MMV Screening Library” (2021)
In all, about 48,000 compounds went through this assay and about 13,000 (27%) showed an effect of 50% or more. The list shows a part of the results.

test system: Wolbachia pipientis; experiment: Anti-Wolbachia Cell-Based Screen; format: functional; parameters: scale not given: in the data most compounds retested in dose-response had high values; settings: 5 µM

Going from `CSc1ccc(S(=O)(=O)N2CCCCC2CCNC(C)=O)cc1` (stereo not given) to `CNS(=O)(=O)CC1CCCN1C(=O)c1cccc(Cl)c1` (stereo not given), the “Percent Effect” value falls from -2.003% to -8.436%.

Going from `CCN1CC(C(=O)N(C)Cc2ccon2)CC1=O` (stereo not given) to `Cc1ccccc1CCNC(=O)C1CC(=O)N(CC(F)(F)F)C1` (stereo not given), the “Percent Effect” value falls from 8.13% to 1.737%.

First: CCN(CC)[C@H]1C[C@@H](Cc2cc(CO)on2)C1(C)C
Second: Cc1cc(C)n(CCN(C)c2ccc(-c3nc(C4CC4)no3)cn2)n1
The “Percent Effect” value of the first is higher: -1.281% for the first, -7.447% for the second.

First: COC(=O)c1ccccc1NC(=O)c1c(C)cn(C)c1CC(=O)O
Second: COc1ccc(C)cc1NC(=O)c1c(C)cn(C)c1CC(=O)O
The “Percent Effect” value of the first is lower: 101.4% for the first, 106.8% for the second.

Compared with `COc1ccc(OC)c(CNCc2c(C)nc3sc(C)cn23)c1`, `COc1ccc(OC)c(NC(=O)c2c(C)cn(C)c2CC(=O)O)c1` is higher in “Percent Effect” value: 17.49% for the first, 111% for the second.

Going from `COc1ccc(C)cc1NC(=O)CNc1ccn(CC(N)=O)n1` to `CCn1cc(C(=O)Nc2ccc(C)cc2C(=O)OC)cn1`, the “Percent Effect” value rises from -13.27% to -8.405%.

Compared with `COc1ccc(OC)c(NC(=O)N2CCCC2c2ccco2)c1` (stereo not given), `COc1ncc(NC(=O)Nc2cc(C)ccc2OC)cn1` is higher in “Percent Effect” value: -3.414% for the first, 7.981% for the second.

First: COC(=O)c1ccccc1NC(=O)c1nc2ccccc2n(C)c1=O
Second: CN1CC(C(=O)NCc2ccc(OCc3cccnc3)cc2)CC1=O (stereo not given)
The “Percent Effect” value of the first is higher: 2.974% for the first, -2.56% for the second.

First: CCCN(C1CCc2ccccc2C1)S(C)(=O)=O (stereo not given)
Second: COc1ccccc1S(=O)(=O)N1CCN(C)[C@@H]2CS(=O)(=O)C[C@@H]21
The “Percent Effect” value of the first is lower: -12.4% for the first, -4.767% for the second.

First: NC(=O)CN(CC1CCOC1)C1CC1 (stereo not given)
Second: NC(=O)N1CCCC(C(=O)NCCOc2ccc(F)c(F)c2)C1 (stereo not given)
The “Percent Effect” value of the first is higher: 12.45% for the first, -0.02905% for the second.

Compared with `COCC(=O)N1CCN(S(=O)(=O)c2ccccc2)[C@H]2CS(=O)(=O)C[C@H]21`, `COCC(=O)N1CCN(S(=O)(=O)c2cccs2)[C@H]2CS(=O)(=O)C[C@H]21` is lower in “Percent Effect” value: 117.3% for the first, 101.1% for the second.

Compared with `COCC(=O)N1CCN(C(=O)c2cccs2)C[C@H]1C(=O)OC`, `COCC(=O)N1CCN(S(=O)(=O)c2ccccc2)[C@@H](C(=O)OC)C1` is higher in “Percent Effect” value: -7.618% for the first, 2.651% for the second.

Compared with `CCC(=O)N1CCN(S(=O)(=O)c2cccc(F)c2)[C@H]2CS(=O)(=O)C[C@H]21`, `CS(=O)(=O)N1CCN(C(=O)c2ccco2)[C@H]2CS(=O)(=O)C[C@H]21` is lower in “Percent Effect” value: 7.69% for the first, -4.132% for the second.

Going from `CCCN1C(=O)[C@@H]2[C@@H](CCN2C(=O)COC)N(Cc2cccs2)C1=O` to `COCC(=O)N1CCN(C(=O)Cc2cccs2)[C@H]2CS(=O)(=O)C[C@H]21`, the “Percent Effect” value rises from 27.38% to 102.4%.

First: CC(C)CN1CC(C(=O)NCCc2ccc(OC(F)F)cc2)CC1=O (stereo not given)
Second: CN1CC(C(=O)NCCc2ccc(F)c(Br)c2)CC1=O (stereo not given)
The “Percent Effect” value of the first is lower: -18.94% for the first, 95.91% for the second.

Compared with `CC(=O)N1CCCC(C(=O)NCCc2ccc(F)c(Br)c2)C1` (stereo not given), `CC(=O)N1CCCC(C(=O)NCCc2nc(Cc3ccccc3)no2)C1` (stereo not given) is lower in “Percent Effect” value: 78.71% for the first, -1.107% for the second.

Compared with `CSCc1nc(CCNC(=O)C2CCCN(C(C)=O)C2)cs1` (stereo not given), `CC(=O)N1CCCC(C(=O)NCCOc2cc(C)cc(C)c2)C1` (stereo not given) is higher in “Percent Effect” value: 1.152% for the first, 99.72% for the second.

Compared with `CN1CC(C(=O)NCCc2ccn(-c3ccc(F)cc3)n2)CC1=O` (stereo not given), `CN1CC(C(=O)NCCc2ccc(Br)cc2F)CC1=O` (stereo not given) is higher in “Percent Effect” value: -45.08% for the first, 108.1% for the second.

Compared with `CN1CC(C(=O)NCc2cccnc2OCC(F)(F)F)CC1=O` (stereo not given), `COc1ncccc1CNC(=O)C1CC(=O)N(C)C1` (stereo not given) is lower in “Percent Effect” value: 1.673% for the first, -5.362% for the second.

Compared with `CN1CC(C(=O)NCc2ccc(Br)cc2F)CC1=O` (stereo not given), `NC(=O)N1CCCC(C(=O)NCCOc2ccc(F)cc2F)C1` (stereo not given) is lower in “Percent Effect” value: 97.3% for the first, -7.563% for the second.

First: Cn1ccc(C(=O)NC2CCN(c3ncccn3)CC2)cc1=O
Second: Cc1ccc(C(=O)N2CCC(c3noc(-c4cccnc4)n3)CC2)cn1
The “Percent Effect” value of the first is lower: 3.49% for the first, 104.3% for the second.

First: CC(C)N1CCN(C(=O)Nc2cnn(CC(N)=O)c2)CC1
Second: N#Cc1cccnc1NCCNC(=O)N1CCCSCC1
The “Percent Effect” value of the first is higher: 2.959% for the first, -6.239% for the second.

Compared with `CCN(CC)S(=O)(=O)CC(=O)Nc1ccsc1`, `COc1cccc(S(=O)(=O)CCN2CCN(CCO)CC2)c1` is higher in “Percent Effect” value: -11.66% for the first, 9.306% for the second.

Going from `O=C1NCCCC[C@@H]1Nc1ccc(-c2nc(C3CC3)no2)cn1` to `Cc1cc(CNc2ccc(-c3nc(C4CC4)no3)cn2)no1`, the “Percent Effect” value falls from -3.27% to -5.978%.

First: Cc1ccc(-c2nc(C3CCN(C(=O)c4ccnn4C)CC3)no2)cn1
Second: Cc1ccc(-c2nc(C3CCN(C(=O)c4cnn(C)c4)CC3)no2)cn1
The “Percent Effect” value of the first is higher: 110.8% for the first, 103.5% for the second.

First: Cc1noc(-c2ccc(N3CCC(C(=O)N4CCCC4)CC3)nc2)n1
Second: Cc1ccc(-c2nc(C3CCN(C(=O)c4ccn(C)n4)CC3)no2)cn1
The “Percent Effect” value of the first is lower: -5.391% for the first, 126.5% for the second.

Compared with `N#Cc1cccc(C(=O)N2CC(c3nc(-c4cccnc4)no3)C2)c1`, `Cc1cccc2[nH]c(C3CCN(C(=O)c4ccnn4C)CC3)nc12` is lower in “Percent Effect” value: 18.62% for the first, 1.136% for the second.

For `Cc1csc(CNc2ccc(-c3nc(C4CC4)no3)cn2)n1`, the “Percent Effect” value was 8.683%.
